Bioassay records as filed in PubChem BioAssay.
Hits are enriched below; roughly 11% of the tested compounds scored in any of these assays.
HTT ATP protect = qHTS Multiplex Assay to Identify Dual Action Probes in a Cell Model of Huntington: Cytoprotection (ATP) | PC12 HTT-Q103 induced, cytoprotection, ATP luminescence, 40 h | Potency, µM (highest dose often 56.4 µM), for the others: cytoprotection (ATP increase), actives largely listed as activators | actives 0.14% (n = 230,000) | AID 1471, 2008; note: potency is the fitted concentration of half-maximal effect; % of control where 0% means no effect; nearly all actives have a fitted effect of over 45% in size
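PC12 cells stably carrying ecdysone-inducible Htt exon 1 (Q103)–GFP were induced with 100 nM tebufenozide (final) alongside library compounds in a dose series. Cytoprotection was scored as retained ATP by ATPlite luminescence.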
ALDH1A1 inh = qHTS Assay for Inhibitors of Aldehyde Dehydrogenase 1 (ALDH1A1) | Aldehyde dehydrogenase 1A1 (Homo sapiens), P00352 | Purified ALDH1A1, NADH fluorescence, propionaldehyde substrate | Potency, µM (top dose mostly 75.3 µM), without a hit: at the highest dose activity, negative = inhibition, most hits filed as inhibitors | actives 7.3% (n = 220,000) | AID 1030, 2008; active = well fitted inhibition curve with a large enough effect, not every such curve was filed as active; inconclusive = small, poorly fitted or top-dose-only effect, or another doubt; inactive = no such curve, though single readings can be large or run the other way;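 note: potency is the fitted concentration of half-maximal effect; plate controls were no enzyme wells and a reference inhibitor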
Target sequence (P00352 whole entry, looked up): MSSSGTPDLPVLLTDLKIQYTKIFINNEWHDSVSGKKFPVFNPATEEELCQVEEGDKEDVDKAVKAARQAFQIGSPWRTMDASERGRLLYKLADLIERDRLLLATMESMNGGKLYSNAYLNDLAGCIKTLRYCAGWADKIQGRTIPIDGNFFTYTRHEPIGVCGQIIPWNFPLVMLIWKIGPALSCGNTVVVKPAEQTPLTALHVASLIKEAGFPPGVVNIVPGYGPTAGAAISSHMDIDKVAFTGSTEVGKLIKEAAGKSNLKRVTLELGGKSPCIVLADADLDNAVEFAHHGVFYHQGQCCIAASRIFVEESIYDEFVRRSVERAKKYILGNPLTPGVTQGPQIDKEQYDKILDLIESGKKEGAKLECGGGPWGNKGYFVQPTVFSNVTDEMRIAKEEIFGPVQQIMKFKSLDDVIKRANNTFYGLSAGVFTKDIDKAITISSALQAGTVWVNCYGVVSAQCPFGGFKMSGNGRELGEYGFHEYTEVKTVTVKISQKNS
HTT aggregate = qHTS Multiplex Assay to Identify Dual Action Probes in a Cell Model of Huntington: Aggregate Formation (GFP) | PC12 HttQ103-GFP aggregates, Acumen cytometry, 40 h | Potency, µM (titrated, usually from 46.1 µM), for the others: at the top dose activity change, negative = inhibition, usual class: inhibitors | actives 1.1% (n = 220,000) | AID 1688, 2009; note: potency is the fitted concentration of half-maximal effect; % is set by controls: 0 for no effect and ±100 for the full control effect; nearly all actives have a fitted effect of over 60% in size
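PC12 cells stably carrying ecdysone-inducible HTT exon 1 Q103–GFP were induced with tebufenozide (100 nM final) and treated with library compounds in titration. GFP aggregates in lysates were counted by laser scanning cytometry.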
HPGD block = qHTS Assay for Inhibitors of HPGD (15-Hydroxyprostaglandin Dehydrogenase). 15-hydroxyprostaglandin dehydrogenase [NAD(+)] (Homo sapiens), P15428. purified HPGD, NADH fluorescence kinetic, PGE2 substrate. Potency, µM, inactives show at the top dose activity change, negative = inhibition, actives largely listed as inhibitors. actives 4.3% (n = 150,000); active = well fitted inhibition curve with a large enough effect, not every such curve was filed as active; inconclusive = small, poorly fitted or top-dose-only effect, or another doubt; inactive = no such curve, though single readings can be large or run the other way; note: potency is the fitted concentration of half-maximal effect; % is set by controls: 0 for no effect and ±100 for the full control effect
Target sequence (P15428 whole entry, looked up): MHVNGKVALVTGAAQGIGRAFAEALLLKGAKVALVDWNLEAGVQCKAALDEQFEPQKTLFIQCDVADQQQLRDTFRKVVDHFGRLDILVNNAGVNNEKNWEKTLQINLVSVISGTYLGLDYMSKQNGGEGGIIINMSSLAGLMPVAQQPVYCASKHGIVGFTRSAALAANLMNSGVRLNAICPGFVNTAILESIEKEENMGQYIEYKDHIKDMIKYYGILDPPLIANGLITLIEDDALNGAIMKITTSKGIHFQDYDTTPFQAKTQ
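NADH formation kinetics: reaction with 30 uM PGE2 and 1 mM NAD+ (final), 20 nM enzyme, Tris-HCl pH 8 with Tween 20, after 15 min compound preincubation at room temperature. Fluorescence change, last versus first of five reads.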
PNC assembly inh = High Content Assay for Compounds that inhibit the Assembly of the Perinucleolar Compartment. PC3M PTB-GFP, PNC prevalence imaging, 16 h; hits give low values. activity change (PNC), negative = inhibition, % at 10 µM. actives 3.1% (n = 140,000);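 active = readout at or below -70, meaning at least 70% loss of cells showing the perinucleolar compartment, a nuclear body marking cancer cells; inconclusive = readout between -30 and a set limit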;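 note: plate controls were DMSO wells for no effect and camptothecin positive control wells for full effect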
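Compounds are pinned in duplicate onto adhered PC3M cells stably expressing GFP-tagged PTB and incubated 16 h at 37 C. Cells are then fixed, nuclei stained with Hoechst, and PNC-positive cells counted.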
CBFb-RUNX1 inh = qHTS Assay for Compounds Blocking the Interaction Between CBF-beta and RUNX1 for the Treatment of Acute Myeloid Leukemia; Runt-related transcription factor 1 (Homo sapiens) + Core-binding factor subunit beta …; AlphaScreen CBFb-His/RUNX1-biotin binding, biochemical; Potency, µM (top dose mostly 59.8 µM), without a hit: top-dose activity, negative = inhibition, actives largely listed as inhibitors; 230,000 tested, under 10 active; AID 1477, 2009; note: % of control where 0% means no effect
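Room-temperature protein-protein interaction test with 30 nM each of His-tagged CBF-beta and biotinylated RUNX1, 15 min with compound, then 90 min with nickel plus streptavidin beads. Signal read in AlphaScreen mode.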
* hit, by the source's call; ! = a repeat was not active; [ ] = dose if it differs, or a comment. Unless noted, calls come from the whole dose curve; as a rule, active = well fitted curve in the direction sought with a large enough effect; inconclusive = small, poorly fitted or top-dose-only effect, or another doubt; inactive = no such curve, though single readings can be large; an effect the other way counts as inactive or inconclusive.

How did C=CCN1C(=O)NC(=O)/C(=C/c2ccc(OC)c(COc3ccc(NC(C)=O)cc3)c2)C1=O do in these assays?
HTT ATP protect: 21%[10 µM]; ALDH1A1 inh: inconclusive; HTT aggregate: 1%[9.22 µM]; CBFb-RUNX1 inh: -2%

What do the screens show for `C/C(=N\N1CCN(C)CC1)c1c(O)[nH]c(=O)[nH]c1=O`?
HTT ATP protect: -11%[10 µM]; ALDH1A1 inh: -4%; HTT aggregate: -4%; HPGD block: -9%; PNC assembly inh: -121*; CBFb-RUNX1 inh: -4%

What do the screens show for `COc1ccc(-c2nc3ccccc3c(=O)n2-c2ccc(OC)cc2)cc1`?
HTT ATP protect: 2%[10 µM]; ALDH1A1 inh: 11µM*; HTT aggregate: 0%[9.22 µM]; CBFb-RUNX1 inh: -6%

What do the screens show for `COc1ccc(CN2C(=O)NC(=O)/C(=C/c3ccc([N+](=O)[O-])o3)C2=O)cc1`?
HTT ATP protect: -46%; ALDH1A1 inh: 18µM*; HTT aggregate: 4%

How did Cc1cccc(-n2c(O)c(/C=N/NC(=O)c3ccncc3)c(=O)[nH]c2=O)c1 do in these assays?
HTT ATP protect: 4%[10 µM]; HTT aggregate: -11%[9.22 µM]; CBFb-RUNX1 inh: -29%

Results for COc1cc(C=C2C(=O)NC(=O)NC2=O)cc(OC)c1OC ?
HTT ATP protect: 22%[10 µM]; HTT aggregate: 34%[9.22 µM]; CBFb-RUNX1 inh: -1%

How did COc1ccc(C=O)cc1 do in these assays?
HTT ATP protect: 1%; ALDH1A1 inh: 7.9µM*; HPGD block: 6%; CBFb-RUNX1 inh: 12%[21.7 µM]

How did CN1C(=O)C(=Cc2ccc(OCCN(C)c3ccccn3)cc2)C(=O)N(C)C1=O do in these assays?
HTT ATP protect: 6%[10 µM]; ALDH1A1 inh: 7.9µM*; HTT aggregate: 6%; CBFb-RUNX1 inh: -6%

What do the screens show for `COc1cccc(C(=O)N2CCC3(CC2)OCCO3)c1`?
HTT ATP protect: 0%[10 µM]; HTT aggregate: -25%[9.22 µM]; CBFb-RUNX1 inh: 5%

What do the screens show for `O=[N+]([O-])C(Br)Br`?
HTT ATP protect: -91%; ALDH1A1 inh: 1.4µM*; HPGD block: inconclusive; CBFb-RUNX1 inh: 4%[21.7 µM]

How did Cc1ccc(C(=O)NC(O)C(Cl)(Cl)Cl)cc1 (configuration not stated) do in these assays?
HTT ATP protect: -18%[10 µM]; ALDH1A1 inh: 0%; HTT aggregate: -6%; HPGD block: 14µM*; PNC assembly inh: inconclusive; CBFb-RUNX1 inh: -4%

How did O=C1c2ccccc2C(=O)N1SC1CCCCC1 do in these assays?
HTT ATP protect: 38%; ALDH1A1 inh: 1.4µM*; HTT aggregate: 7%; HPGD block: 2.2µM*; PNC assembly inh: 51; CBFb-RUNX1 inh: 1%

What do the screens show for `CCCc1[nH]nc2c1C1(C(=O)N(CC(N)=O)c3ccccc31)C(C(=O)OC)=C(N)O2` (configuration not stated)?
HTT ATP protect: -5%[0.074 µM]; ALDH1A1 inh: 1%; HTT aggregate: 5%; HPGD block: 0%; PNC assembly inh: -91*; CBFb-RUNX1 inh: -7%

How did CN(C)C(CSC(N)=O)CSC(N)=O do in these assays?
CBFb-RUNX1 inh: 4%

How did O=c1c2ccccc2[se]n1-c1ccccc1 do in these assays?
HTT ATP protect: -84%; ALDH1A1 inh: 0.22µM*; HTT aggregate: inconclusive; HPGD block: 0.63µM*; PNC assembly inh: 36; CBFb-RUNX1 inh: inconclusive

How did COc1c(C)cc(C(=O)C2CCCN(Cc3ccccn3)C2)cc1C (configuration not stated) do in these assays?
HTT ATP protect: -9%[10 µM]; ALDH1A1 inh: 32µM*; HTT aggregate: 9%[9.22 µM]; CBFb-RUNX1 inh: -5%

What do the screens show for `CC(=O)O/C(=C1/C[C@H]2[C@@H]3CC=C4C[C@@H](OC(C)=O)CC[C@]4(C)[C@@H]3CC[C@]2(C)C1=O)C(F)(F)F`?
HTT ATP protect: 11%[10 µM]; ALDH1A1 inh: inconclusive; HPGD block: -7%

Results for C[C@@H]1O[C@H](O[C@H]2C[C@@H](O)[C@]3(CO)[C@H]4[C@H](O)C[C@]5(C)[C@@H](C6=CC(=O)OC6)CC[C@@]5(O)[C@H]4CC[C@]3(O)C2)[C@@H](O)[C@H](O)[C@H]1O ?
HTT ATP protect: 1%

Results for Cc1cc(OCC(=O)Nc2c(C)n(C)n(-c3ccccc3)c2=O)c2c3c(c(=O)oc2c1)CCC3 ?
HTT ATP protect: -2%[0.074 µM]; ALDH1A1 inh: 3.2µM*; HTT aggregate: 17%; HPGD block: inconclusive; PNC assembly inh: 20; CBFb-RUNX1 inh: 3%

What do the screens show for `O=P(OCCCl)(OCCCl)OCCCl`?
HTT ATP protect: 0%; ALDH1A1 inh: 28µM*; HPGD block: -11%; CBFb-RUNX1 inh: -8%[21.7 µM]

How did CCCCCCCCCCCCC/C=C/[C@@H](O)[C@@H](N)COP(=O)([O-])OCC[N+](C)(C)C do in these assays?
ALDH1A1 inh: 1%; HPGD block: -13%; CBFb-RUNX1 inh: 26%

How did COC(=O)c1ccccc1OP1(=O)COc2ccccc2OC1 do in these assays?
HTT ATP protect: 5%; ALDH1A1 inh: 9%; HTT aggregate: -7%; HPGD block: -22%; PNC assembly inh: 69; CBFb-RUNX1 inh: 1%

What do the screens show for `CCCn1c(=O)c2[nH]c(C3CCCC3)nc2n(CCCOC(=O)c2ccc(S(=O)(=O)F)cc2)c1=O`?
HTT ATP protect: -18%[1.9 µM]; ALDH1A1 inh: 11µM*; HPGD block: -10%; CBFb-RUNX1 inh: -3%

What do the screens show for `O=Cc1cn(Cc2cccc(F)c2)c2ccccc12`?
HTT ATP protect: 14%[10 µM]; ALDH1A1 inh: 0.56µM*; HTT aggregate: -28%; HPGD block: -4%; PNC assembly inh: 6; CBFb-RUNX1 inh: -3%

Results for C=CC(=O)OCCO ?
HTT ATP protect: -2%; ALDH1A1 inh: 0%; HPGD block: -1%; CBFb-RUNX1 inh: -5%[21.7 µM]

How did COC(=O)C(O)(c1ccc(NC(=O)Oc2ccccc2)cc1)C(F)(F)F (configuration not stated) do in these assays?
HTT ATP protect: 20%[10 µM]; ALDH1A1 inh: inconclusive; HTT aggregate: 12%; HPGD block: -1%; PNC assembly inh: 18; CBFb-RUNX1 inh: 2%

How did COc1cccc(C(=O)C2CCCN(Cc3ccccn3)C2)c1 (configuration not stated) do in these assays?
HTT ATP protect: 14%[10 µM]; ALDH1A1 inh: -6%; HTT aggregate: 14%[9.22 µM]; CBFb-RUNX1 inh: 13%

Results for CCCCOCCOP(=O)(OCCOCCCC)OCCOCCCC ?
HTT ATP protect: 10%; ALDH1A1 inh: 4%; HPGD block: -4%; CBFb-RUNX1 inh: 6%[21.7 µM]
